# Measurements as given in paper PMC7862700, “An all-to-all approach to the identification of sequence-specific readers for epigenetic DNA modifications on cytosine”.
# How the values were obtained:
# Test in all cases: DAPPL (digital affinity profiling via proximity ligation, sequencing); 10 mM Tris-HCl pH 7.5, 50 mM NaCl, 1 mM DTT, 4% glycerol, room temperature, 30 min; GST-TFs on glutathione beads, 16-mer random dsDNA library, 0.1% formaldehyde crosslink after washing; high values mean tight binding
# FEV = target: T1, FEV (Homo sapiens, UniProt Q99581 1-238); conditions: protein: recombinant; tags: N-terminal GST; dsDNA, one strand shown
# T1 sequence: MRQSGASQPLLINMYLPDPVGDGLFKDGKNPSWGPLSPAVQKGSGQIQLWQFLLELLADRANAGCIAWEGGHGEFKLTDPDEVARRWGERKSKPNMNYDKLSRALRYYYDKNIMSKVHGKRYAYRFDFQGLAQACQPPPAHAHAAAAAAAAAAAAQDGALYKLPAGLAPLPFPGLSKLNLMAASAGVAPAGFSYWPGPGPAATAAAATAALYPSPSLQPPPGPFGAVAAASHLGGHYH
# Method in brief: (§1)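 Yeast served to express human transcription factors as GST fusions, which were then captured on glutathione beads and labelled with DNA barcodes. Pooled with a tag-only sample, they were incubated with 200 nmole of a 16-mer random double-stranded DNA library for 30 min at room temperature in Tris/NaCl/DTT/glycerol buffer, washed, crosslinked with 0.1% formaldehyde, ligated by proximity, amplified by PCR and sequenced. Dividing each hexamer's read frequency for a factor by its frequency for the tag-only sample gives the binding signal.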
# ETV5 = ETV5 (Homo sapiens, UniProt P41161 1-510); conditions: protein: recombinant; tags: N-terminal GST; dsDNA, one strand shown
# Method in brief: as §1
# HSF1 = HSF1 (Homo sapiens, UniProt Q00613 1-529); conditions: protein: recombinant; tags: N-terminal GST; chain copies: 3; dsDNA, one strand shown
# Method in brief: as §1
# SPIC = target: T2, SPIC (Homo sapiens, UniProt Q8N5J4 1-248); conditions: protein: recombinant; tags: N-terminal GST; dsDNA, one strand shown
# T2 sequence: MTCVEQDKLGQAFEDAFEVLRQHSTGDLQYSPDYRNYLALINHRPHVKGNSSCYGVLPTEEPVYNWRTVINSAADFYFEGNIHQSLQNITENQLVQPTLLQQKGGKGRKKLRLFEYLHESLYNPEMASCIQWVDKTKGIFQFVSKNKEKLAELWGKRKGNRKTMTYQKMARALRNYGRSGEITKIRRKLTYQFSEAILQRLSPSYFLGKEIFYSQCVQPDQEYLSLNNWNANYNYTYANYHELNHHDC
# Method in brief: as §1
# ELF4 = ELF4 (Homo sapiens, UniProt Q99607 1-663); conditions: protein: recombinant; tags: N-terminal GST; dsDNA, one strand shown
# Method in brief: as §1
# ELK4 = target: T3, ELK4 (Homo sapiens, UniProt P28324-2 1-405); conditions: protein: recombinant; tags: N-terminal GST; dsDNA, one strand shown
# T3 sequence: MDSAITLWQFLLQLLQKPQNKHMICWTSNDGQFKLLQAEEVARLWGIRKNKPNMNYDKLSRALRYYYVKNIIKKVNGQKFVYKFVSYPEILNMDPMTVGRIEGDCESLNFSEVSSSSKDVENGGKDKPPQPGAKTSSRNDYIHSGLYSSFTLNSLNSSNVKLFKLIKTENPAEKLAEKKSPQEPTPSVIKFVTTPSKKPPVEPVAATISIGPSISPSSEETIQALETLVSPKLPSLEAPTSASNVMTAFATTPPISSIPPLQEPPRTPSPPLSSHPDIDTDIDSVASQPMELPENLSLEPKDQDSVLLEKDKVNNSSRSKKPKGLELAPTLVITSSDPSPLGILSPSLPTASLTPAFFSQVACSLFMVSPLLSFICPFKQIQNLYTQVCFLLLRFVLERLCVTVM
# Method in brief: as §1
# ETV2 = target: T4, ETV2 (Homo sapiens, UniProt O00321 1-342); conditions: protein: recombinant; tags: N-terminal GST; dsDNA, one strand shown
# T4 sequence: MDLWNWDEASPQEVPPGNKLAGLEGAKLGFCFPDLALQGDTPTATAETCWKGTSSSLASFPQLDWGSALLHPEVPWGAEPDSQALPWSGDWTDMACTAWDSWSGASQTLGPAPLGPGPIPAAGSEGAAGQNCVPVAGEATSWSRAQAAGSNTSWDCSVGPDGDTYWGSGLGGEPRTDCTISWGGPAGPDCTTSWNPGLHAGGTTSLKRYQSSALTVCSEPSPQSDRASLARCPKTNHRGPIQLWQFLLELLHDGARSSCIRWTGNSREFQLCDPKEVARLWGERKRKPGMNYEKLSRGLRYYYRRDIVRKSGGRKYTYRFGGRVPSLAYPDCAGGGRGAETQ
# Method in brief: as §1
# CRX = CRX (Homo sapiens, UniProt O43186 1-299); conditions: protein: recombinant; tags: N-terminal GST; dsDNA, one strand shown
# Method in brief: as §1
# ETV1 = ETV1 (Homo sapiens, UniProt P50549 1-477); conditions: protein: recombinant; tags: N-terminal GST; dsDNA, one strand shown
# Method in brief: as §1
# ERF = target: T5, ERF (Homo sapiens, UniProt P50548 1-548); conditions: protein: recombinant; tags: N-terminal GST; dsDNA, one strand shown
# T5 sequence: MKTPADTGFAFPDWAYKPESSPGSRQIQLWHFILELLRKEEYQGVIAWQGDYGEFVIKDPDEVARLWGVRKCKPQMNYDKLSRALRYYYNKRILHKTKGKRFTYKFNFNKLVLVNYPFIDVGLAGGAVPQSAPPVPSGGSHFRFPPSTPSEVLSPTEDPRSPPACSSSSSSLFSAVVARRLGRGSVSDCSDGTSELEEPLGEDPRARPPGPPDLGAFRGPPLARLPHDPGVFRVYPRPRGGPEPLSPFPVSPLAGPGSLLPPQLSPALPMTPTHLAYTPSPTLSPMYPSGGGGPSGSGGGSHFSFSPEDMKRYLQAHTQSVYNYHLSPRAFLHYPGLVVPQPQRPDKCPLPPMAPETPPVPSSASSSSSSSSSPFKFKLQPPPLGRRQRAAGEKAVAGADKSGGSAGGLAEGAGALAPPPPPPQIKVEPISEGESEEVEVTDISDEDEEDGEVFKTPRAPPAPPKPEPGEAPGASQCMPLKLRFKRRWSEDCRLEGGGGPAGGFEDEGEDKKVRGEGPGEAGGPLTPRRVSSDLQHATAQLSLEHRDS
# Method in brief: as §1
# ETV3L = target: T6, ETV3L (Homo sapiens, UniProt Q6ZN32 1-361); conditions: protein: recombinant; tags: N-terminal GST; dsDNA, one strand shown
# T6 sequence: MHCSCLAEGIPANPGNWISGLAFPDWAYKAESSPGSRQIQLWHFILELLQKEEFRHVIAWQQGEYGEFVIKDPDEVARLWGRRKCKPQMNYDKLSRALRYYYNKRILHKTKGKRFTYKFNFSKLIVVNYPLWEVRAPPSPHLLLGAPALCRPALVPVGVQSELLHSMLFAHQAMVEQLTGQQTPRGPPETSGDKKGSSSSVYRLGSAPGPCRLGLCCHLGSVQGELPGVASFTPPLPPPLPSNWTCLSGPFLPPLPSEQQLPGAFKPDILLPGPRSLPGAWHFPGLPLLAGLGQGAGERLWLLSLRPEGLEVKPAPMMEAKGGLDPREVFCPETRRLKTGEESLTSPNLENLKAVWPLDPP
# Method in brief: as §1
# ETS2 = target: T7, ETS2 (Homo sapiens, UniProt P15036 1-469); conditions: protein: recombinant; tags: N-terminal GST; dsDNA, one strand shown
# T7 sequence: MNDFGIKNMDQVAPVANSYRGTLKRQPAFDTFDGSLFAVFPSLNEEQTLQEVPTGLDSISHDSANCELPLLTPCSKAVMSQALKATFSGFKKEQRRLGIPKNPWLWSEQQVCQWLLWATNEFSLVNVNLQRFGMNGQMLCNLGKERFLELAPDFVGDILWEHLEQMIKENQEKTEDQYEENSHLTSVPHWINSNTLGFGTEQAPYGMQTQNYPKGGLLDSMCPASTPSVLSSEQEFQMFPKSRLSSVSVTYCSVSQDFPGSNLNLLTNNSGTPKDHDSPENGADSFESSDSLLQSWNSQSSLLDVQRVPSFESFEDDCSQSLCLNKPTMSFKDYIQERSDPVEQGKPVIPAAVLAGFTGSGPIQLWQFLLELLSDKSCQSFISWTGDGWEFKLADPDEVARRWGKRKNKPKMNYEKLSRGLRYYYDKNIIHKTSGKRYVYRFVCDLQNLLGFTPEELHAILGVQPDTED
# Method in brief: as §1
# SPDEF = target: T8, SPDEF (Homo sapiens, UniProt O95238 1-335); conditions: protein: recombinant; tags: N-terminal GST; dsDNA, one strand shown
# T8 sequence: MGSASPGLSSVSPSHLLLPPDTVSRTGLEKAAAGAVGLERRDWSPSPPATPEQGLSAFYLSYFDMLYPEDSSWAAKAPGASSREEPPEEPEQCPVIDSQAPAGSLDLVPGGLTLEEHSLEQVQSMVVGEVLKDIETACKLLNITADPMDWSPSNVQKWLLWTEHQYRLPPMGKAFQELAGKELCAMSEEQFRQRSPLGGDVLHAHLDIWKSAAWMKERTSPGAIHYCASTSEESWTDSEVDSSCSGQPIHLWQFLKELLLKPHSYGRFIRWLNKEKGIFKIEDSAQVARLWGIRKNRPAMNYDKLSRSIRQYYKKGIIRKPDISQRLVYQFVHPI
# Method in brief: as §1
# ELF5 = target: T9, ELF5 (Homo sapiens, UniProt Q9UKW6-2 1-255); conditions: protein: recombinant; tags: N-terminal GST; dsDNA, one strand shown
# T9 sequence: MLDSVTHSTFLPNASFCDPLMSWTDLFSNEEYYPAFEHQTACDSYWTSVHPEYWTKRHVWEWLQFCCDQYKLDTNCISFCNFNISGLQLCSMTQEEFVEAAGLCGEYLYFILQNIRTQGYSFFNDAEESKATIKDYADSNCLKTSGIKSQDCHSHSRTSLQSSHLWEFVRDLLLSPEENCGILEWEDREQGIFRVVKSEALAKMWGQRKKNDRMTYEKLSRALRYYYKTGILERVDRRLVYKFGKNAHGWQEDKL
# Method in brief: as §1
# ETV3 = target: T10, ETV3 (Homo sapiens, UniProt P41162-2 1-143); conditions: protein: recombinant; tags: N-terminal GST; dsDNA, one strand shown
# T10 sequence: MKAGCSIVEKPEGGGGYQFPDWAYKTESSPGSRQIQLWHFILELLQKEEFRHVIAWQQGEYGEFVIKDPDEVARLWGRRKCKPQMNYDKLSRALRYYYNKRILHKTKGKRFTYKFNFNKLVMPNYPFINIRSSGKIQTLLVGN
# Method in brief: as §1
# ETV6 = ETV6 (Homo sapiens, UniProt P41212 1-452); conditions: protein: recombinant; tags: N-terminal GST; dsDNA, one strand shown
# Method in brief: as §1
# ETV7 = target: T11, ETV7 (Homo sapiens, UniProt Q9Y603 1-341); conditions: protein: recombinant; tags: N-terminal GST; dsDNA, one strand shown
# T11 sequence: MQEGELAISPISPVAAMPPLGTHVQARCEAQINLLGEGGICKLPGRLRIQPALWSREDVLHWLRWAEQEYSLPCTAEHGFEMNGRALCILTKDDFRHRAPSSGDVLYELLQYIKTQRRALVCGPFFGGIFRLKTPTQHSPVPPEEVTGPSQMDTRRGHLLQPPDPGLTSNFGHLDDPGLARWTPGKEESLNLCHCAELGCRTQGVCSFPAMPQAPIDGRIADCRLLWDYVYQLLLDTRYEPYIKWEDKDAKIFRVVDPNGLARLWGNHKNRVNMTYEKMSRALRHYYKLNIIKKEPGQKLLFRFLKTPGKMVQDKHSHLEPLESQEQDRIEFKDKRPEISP
# Method in brief: as §1
# ELF4, sequence (Q99607 whole entry): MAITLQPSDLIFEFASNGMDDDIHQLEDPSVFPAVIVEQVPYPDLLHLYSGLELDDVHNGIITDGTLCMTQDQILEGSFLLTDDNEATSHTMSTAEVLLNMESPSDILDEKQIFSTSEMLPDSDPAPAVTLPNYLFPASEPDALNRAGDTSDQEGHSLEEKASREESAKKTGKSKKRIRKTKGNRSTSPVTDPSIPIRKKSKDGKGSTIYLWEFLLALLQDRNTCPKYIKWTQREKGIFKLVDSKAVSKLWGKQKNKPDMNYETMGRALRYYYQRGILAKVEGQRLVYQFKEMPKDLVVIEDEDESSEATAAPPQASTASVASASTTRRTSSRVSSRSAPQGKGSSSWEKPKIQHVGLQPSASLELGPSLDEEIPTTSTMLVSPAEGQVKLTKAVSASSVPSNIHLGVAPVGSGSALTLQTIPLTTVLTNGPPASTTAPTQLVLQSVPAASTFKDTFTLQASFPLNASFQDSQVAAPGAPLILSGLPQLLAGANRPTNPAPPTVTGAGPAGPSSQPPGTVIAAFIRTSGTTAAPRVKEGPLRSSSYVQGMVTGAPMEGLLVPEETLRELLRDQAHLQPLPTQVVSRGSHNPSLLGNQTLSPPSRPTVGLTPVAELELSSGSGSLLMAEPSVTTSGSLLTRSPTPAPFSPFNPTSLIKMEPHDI
# ETV1, sequence (P50549 whole entry): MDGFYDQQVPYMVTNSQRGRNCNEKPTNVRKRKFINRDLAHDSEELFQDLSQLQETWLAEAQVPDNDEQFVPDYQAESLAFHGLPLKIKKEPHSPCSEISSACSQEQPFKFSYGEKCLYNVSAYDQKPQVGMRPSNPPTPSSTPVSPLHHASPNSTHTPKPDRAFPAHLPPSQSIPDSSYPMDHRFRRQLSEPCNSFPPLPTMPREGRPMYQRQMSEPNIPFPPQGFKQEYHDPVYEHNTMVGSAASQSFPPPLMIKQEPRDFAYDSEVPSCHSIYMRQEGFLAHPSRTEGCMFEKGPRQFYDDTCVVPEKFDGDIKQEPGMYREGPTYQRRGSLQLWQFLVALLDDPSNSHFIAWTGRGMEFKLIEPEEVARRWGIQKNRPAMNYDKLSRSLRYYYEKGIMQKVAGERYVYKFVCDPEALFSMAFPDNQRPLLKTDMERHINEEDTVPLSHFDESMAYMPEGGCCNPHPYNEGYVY
# ETV6, sequence (P41212 whole entry): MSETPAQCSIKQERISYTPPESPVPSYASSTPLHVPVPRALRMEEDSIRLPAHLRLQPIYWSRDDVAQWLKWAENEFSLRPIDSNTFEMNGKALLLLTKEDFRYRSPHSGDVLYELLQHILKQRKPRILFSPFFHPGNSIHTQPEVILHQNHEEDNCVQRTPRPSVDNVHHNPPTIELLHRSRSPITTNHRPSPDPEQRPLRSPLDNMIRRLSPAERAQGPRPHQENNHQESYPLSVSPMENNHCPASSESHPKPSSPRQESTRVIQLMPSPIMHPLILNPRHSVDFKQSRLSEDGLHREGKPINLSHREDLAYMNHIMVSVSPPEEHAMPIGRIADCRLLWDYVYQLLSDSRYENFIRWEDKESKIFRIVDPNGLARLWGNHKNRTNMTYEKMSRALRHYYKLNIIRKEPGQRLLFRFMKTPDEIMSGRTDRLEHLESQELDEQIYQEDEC
# HSF1, sequence (Q00613 whole entry): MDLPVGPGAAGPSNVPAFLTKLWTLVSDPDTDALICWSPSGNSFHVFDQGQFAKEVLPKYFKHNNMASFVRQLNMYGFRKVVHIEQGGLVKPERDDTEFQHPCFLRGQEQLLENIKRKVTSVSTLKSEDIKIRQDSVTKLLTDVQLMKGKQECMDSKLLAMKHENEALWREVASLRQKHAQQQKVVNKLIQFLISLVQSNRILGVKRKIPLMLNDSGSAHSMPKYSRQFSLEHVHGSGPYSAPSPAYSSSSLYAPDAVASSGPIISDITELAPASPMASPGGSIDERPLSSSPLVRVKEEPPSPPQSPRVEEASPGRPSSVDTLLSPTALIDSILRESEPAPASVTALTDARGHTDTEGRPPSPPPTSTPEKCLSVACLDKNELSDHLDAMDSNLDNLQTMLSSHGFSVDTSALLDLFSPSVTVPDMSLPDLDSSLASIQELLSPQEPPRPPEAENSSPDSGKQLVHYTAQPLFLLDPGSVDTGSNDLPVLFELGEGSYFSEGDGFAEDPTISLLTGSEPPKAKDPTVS
# ETV5, sequence (P41161 whole entry): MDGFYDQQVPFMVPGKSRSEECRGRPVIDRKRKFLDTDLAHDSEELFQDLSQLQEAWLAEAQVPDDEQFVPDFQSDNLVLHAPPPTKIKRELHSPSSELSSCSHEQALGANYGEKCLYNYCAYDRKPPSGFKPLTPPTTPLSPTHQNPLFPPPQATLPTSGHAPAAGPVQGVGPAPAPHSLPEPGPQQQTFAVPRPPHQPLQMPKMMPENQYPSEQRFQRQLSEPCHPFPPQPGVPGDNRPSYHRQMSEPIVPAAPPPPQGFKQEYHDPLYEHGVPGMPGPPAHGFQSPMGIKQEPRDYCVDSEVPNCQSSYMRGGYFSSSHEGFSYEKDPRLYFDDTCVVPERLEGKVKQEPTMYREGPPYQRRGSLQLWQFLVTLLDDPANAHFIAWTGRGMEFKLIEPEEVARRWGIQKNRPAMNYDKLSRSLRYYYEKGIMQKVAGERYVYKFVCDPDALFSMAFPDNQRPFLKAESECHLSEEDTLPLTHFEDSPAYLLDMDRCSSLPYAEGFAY
# CRX, sequence (O43186 whole entry): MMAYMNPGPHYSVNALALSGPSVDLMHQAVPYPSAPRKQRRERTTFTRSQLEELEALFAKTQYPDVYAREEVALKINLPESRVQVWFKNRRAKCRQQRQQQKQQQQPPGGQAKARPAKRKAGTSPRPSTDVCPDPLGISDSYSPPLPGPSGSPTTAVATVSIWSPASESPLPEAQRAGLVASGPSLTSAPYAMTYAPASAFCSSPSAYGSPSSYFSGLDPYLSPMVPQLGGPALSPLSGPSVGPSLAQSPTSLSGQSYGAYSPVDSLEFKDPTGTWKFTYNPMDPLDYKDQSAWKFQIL
Sequence,binding signal (FEV),binding signal (ETV5),binding signal (HSF1),binding signal (SPIC),binding signal (ELF4),binding signal (ELK4),binding signal (ETV2),binding signal (CRX),binding signal (ETV1),binding signal (ERF),binding signal (ETV3L),binding signal (ETS2),binding signal (SPDEF),binding signal (ELF5),binding signal (ETV3),binding signal (ETV6),binding signal (ETV7)
GATACT,"1.1 fold enrichment (6-mer frequency, TF over GST control)","1.07 fold enrichment (6-mer frequency, TF over GST control)","1.07 fold enrichment (6-mer frequency, TF over GST control)","1.05 fold enrichment (6-mer frequency, TF over GST control)","1.18 fold enrichment (6-mer frequency, TF over GST control)","1.18 fold enrichment (6-mer frequency, TF over GST control)","1.02 fold enrichment (6-mer frequency, TF over GST control)","1.07 fold enrichment (6-mer frequency, TF over GST control)","1.1 fold enrichment (6-mer frequency, TF over GST control)","1.22 fold enrichment (6-mer frequency, TF over GST control)","1.22 fold enrichment (6-mer frequency, TF over GST control)","1.09 fold enrichment (6-mer frequency, TF over GST control)","1.17 fold enrichment (6-mer frequency, TF over GST control)","1.06 fold enrichment (6-mer frequency, TF over GST control)","1.06 fold enrichment (6-mer frequency, TF over GST control)","1.07 fold enrichment (6-mer frequency, TF over GST control)",–
TGCGCG,"1.07 fold enrichment (6-mer frequency, TF over GST control)","1.07 fold enrichment (6-mer frequency, TF over GST control)","1.15 fold enrichment (6-mer frequency, TF over GST control)","1.05 fold enrichment (6-mer frequency, TF over GST control)","1.05 fold enrichment (6-mer frequency, TF over GST control)","1.16 fold enrichment (6-mer frequency, TF over GST control)","1.13 fold enrichment (6-mer frequency, TF over GST control)",–,"1.19 fold enrichment (6-mer frequency, TF over GST control)","1.24 fold enrichment (6-mer frequency, TF over GST control)","1.02 fold enrichment (6-mer frequency, TF over GST control)",–,–,"1.01 fold enrichment (6-mer frequency, TF over GST control)","1.03 fold enrichment (6-mer frequency, TF over GST control)","1.14 fold enrichment (6-mer frequency, TF over GST control)","1.23 fold enrichment (6-mer frequency, TF over GST control)"
